Source: PubChem BioAssay AID743286 (National Center for Advancing Translational Sciences (NCATS), 2014)
Out of some 1,100 compounds screened, about 340 (31%) were called active. About 40% were inconclusive and are not listed. Calls follow the shape of the dose curve; as a rule, active = well fitted inhibition curve with a large enough effect; inconclusive = small, poorly fitted or top-dose-only effect; inactive = flat fitted curve, though single readings scatter. Not all results are given here.

What follows are molecules tested against Phosphatidylinositol 5-phosphate 4-kinase type-2 alpha (Homo sapiens) (UniProt P48426) (assay: qHTS for Inhibitors of PI5P4K: Confirmation in Primary Assay). Settings: PI5P4Kalpha enzyme, ADP-Glo luminescence, 60 min; series mostly up to 76.9 µM; activity change, negative = inhibition: at the top concentration.
Chain of Phosphatidylinositol 5-phosphate 4-kinase type-2 alpha (Homo sapiens) (P48426 whole entry, looked up): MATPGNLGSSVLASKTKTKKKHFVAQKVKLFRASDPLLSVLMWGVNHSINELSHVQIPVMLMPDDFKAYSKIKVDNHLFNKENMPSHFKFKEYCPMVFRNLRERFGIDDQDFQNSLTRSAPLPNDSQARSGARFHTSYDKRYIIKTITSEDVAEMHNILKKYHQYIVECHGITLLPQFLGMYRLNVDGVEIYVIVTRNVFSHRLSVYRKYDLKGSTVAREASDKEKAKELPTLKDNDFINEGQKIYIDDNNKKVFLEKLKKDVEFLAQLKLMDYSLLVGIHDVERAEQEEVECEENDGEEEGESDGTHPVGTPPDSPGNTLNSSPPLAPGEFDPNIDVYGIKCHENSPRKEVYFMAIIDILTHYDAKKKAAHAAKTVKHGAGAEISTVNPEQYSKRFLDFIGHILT
Method in brief: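 Enzyme/substrate mix dispensed, compound transferred by pin tool, ATP (5 microM final) added to start; incubated 60 min RT. ADP-Glo reagent 1 (45 min) then reagent 2 (30 min); luminescence measured.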
% is scaled to controls: 0 for no effect and ±100 for the full control effect; potency is read from the fitted curve at half-maximal effect.
Also: nearly all actives have a fitted effect of over 65% in size.

SMILES | activity change, negative = inhibition | Potency
O=C(c1ccc(OCCN2CCCCC2)cc1)c1c(-c2ccc(O)cc2)sc2cc(O)ccc12 | -20.9% (inactive) | 
Cc1cc(C(=O)OCC(=O)Nc2cc(S(=O)(=O)N3CCOCC3)ccc2Cl)c(C)o1 | -0.657% (inactive) | 
Cn1nnnc1Sc1ncnc2scc(-c3ccccc3C(F)(F)F)c12 |  | 17.8 µM (active)
COC(=O)c1c(NC(C)=O)sc(C(=O)Nc2ccccc2)c1C | -0.19% (inactive) | 
CCCNC(=O)CSc1nnc(-c2ccco2)n1C | -0.997% (inactive) | 
CC(C)C(=O)Nc1nnc(NC(=S)Nc2ccccc2)s1 |  | 20 µM (active)
C[C@H](CO)N1C[C@H](C)[C@@H](CN(C)S(=O)(=O)c2ccc3c(c2)OCCCO3)OCc2cnnn2CCCC1=O | 0.696% (inactive) | 
O=c1[nH]c2ccccc2n2c(-c3ccccc3)nnc12 |  | 5.01 µM (active)
CCOC(=O)CSc1nc2ccc(NC(=O)CSc3nnnn3Cc3ccccc3)cc2s1 | -28.3% (inactive) | 
COCCn1nnnc1C(c1cc2cc(OC)c(OC)cc2[nH]c1=O)N1CCN(c2ccc(O)cc2)CC1 (stereo not drawn) | -13.5% (inactive) | 
NS(=O)(=O)c1ccc(NC(=O)c2ccc(S(=O)(=O)N3CCc4ccccc43)cc2)cc1 |  | 14.1 µM (active)
COc1cccc(N2CCN(C(=O)c3ccc(CS(=O)c4ccccc4C)o3)CC2)c1 (stereo not drawn) | 1.63% (inactive) | 
CCOc1ccc(S(=O)(=O)N2CCN(c3ccc(C)cc3C)CC2)cc1 | 11.9% (inactive) | 
COc1ccc(C2=NCCn3nc4cc(OC)ccc4c32)cc1 | -6.76% (inactive) | 
COC(=O)CCC(=O)OC1(C)C(=O)C2=CN(CC3CC3)C(c3ccc(OC)cc3)=CC2=C(Br)C1=O (stereo not drawn) | -26% (inactive) | 
CN(C)C(=O)c1ccc(NC(=O)COC(=O)C2=COCCO2)cc1 | -3.35% (inactive) | 
CCc1nnc(NC(=O)c2cc(-c3ccco3)nc3ccccc23)s1 |  | 3.55 µM (active)
Cc1noc(C)c1C(=O)Nc1ccc(-n2ccc(C(F)(F)F)n2)cc1 | 19.3% (inactive) | 
COCCNC(=O)Nc1ccc2nc(-c3ccco3)c(-c3ccco3)nc2c1 |  | 6.31 µM (active)
COc1ccc(-c2cc(C(F)F)n3ncc(C(=O)n4ccnc4C)c3n2)cc1 | -18.4% (inactive) | 
O=C(NCc1ccco1)c1c2c(nc3ccccc13)CCC2 |  | 10 µM (active)
CCN(CC(=O)Nc1ccc(NC(C)=O)cc1)Cc1c(O)ccc2cc(Br)ccc12 |  | 15.8 µM (active)
Cc1cc(NS(=O)(=O)c2ccc(NC(=O)COc3ccc(Br)cc3)cc2)nc(C)n1 | 0.161% (inactive) | 
Cc1nnc(-c2ccccc2)nc1N(C)C | -3.17% (inactive) | 
COc1cc(=O)[nH]c(=O)n1C(=O)Cc1ccccc1 | 0.157% (inactive) | 
CCOC(=O)Nc1ccc2c(CNC(C)c3ccccc3OC)cc(=O)oc2c1 (stereo not drawn) | -1.24% (inactive) | 
CC1(C(=O)NS(=O)(=O)C2CC2)CCN(C(=O)c2ccccc2F)C1 (stereo not drawn) | -6.44% (inactive) | 
CCc1ccc(C2CC(=O)N3CN(c4ccccc4)CSC3=C2C#N)cc1 (stereo not drawn) |  | 28.2 µM (active)
